PubChem BioAssay (NCATS)
Inconclusive results are not listed. Activity calls are given as the source filed them. Calls come from the whole dose curve; as a rule, active = well fitted curve in the direction sought with a large enough effect; inconclusive = small, poorly fitted or top-dose-only effect, or another doubt; inactive = no such curve, though single readings can be large; an effect the other way counts as inactive or inconclusive.

Key:
[1] = qHTS of pediatric cancer cell lines to identify multiple opportunities for drug repurposing: Primary screen for TC32 cells (AID 1347089); note: nearly all actives have a fitted effect of over 60% in size; note: potency is the fitted concentration of half-maximal effect
How it was run: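 A viability screen of TC32 cells was run over 48 h, with primary MIPE doses spanning 0.78 nM–46 µM and NPC doses 0.59 nM–46 µM. ATP luminescence (CellTiter-Glo) served as the read-out.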

[2] = qHTS of pediatric cancer cell lines to identify multiple opportunities for drug repurposing: Primary screen for SJ-GBM2 cells (AID 1347091); note: potency is the fitted concentration of half-maximal effect
How it was run: (§1)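 Viability measured as metabolically active cells via CellTiter-Glo luminescence following 48 hours of compound exposure, 11-point dilutions in confirmatory testing. 500-1,000 cells/well plated 5 hours before dosing; controls were DMSO and 2.3 µM bortezomib.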

[3] = qHTS of pediatric cancer cell lines to identify multiple opportunities for drug repurposing: Primary screen for SK-N-MC cells (AID 1347093); note: potency is the fitted concentration of half-maximal effect
How it was run: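 Metabolically active cells were quantified by ATP-dependent luminescence (CellTiter-Glo, 15 min at room temperature) following 48 h treatment. Cells had been plated at 500-1,000 per well and settled for 5 h beforehand.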

[4] = qHTS of pediatric cancer cell lines to identify multiple opportunities for drug repurposing: Primary screen for BT-37 cells (AID 1347094); note: potency is the fitted concentration of half-maximal effect
How it was run: (§2)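 CRCs from 8- or 11-point titrations (lowest final 0.59 nM NPC, 0.78 nM MIPE). Cell viability: CellTiter-Glo after 48 h incubation, 15 min room-temperature development, luminescence imaging.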

[5] = qHTS of pediatric cancer cell lines to identify multiple opportunities for drug repurposing: Primary screen for NB-EBc1 cells (AID 1347095); note: potency is the fitted concentration of half-maximal effect
How it was run: as §2

[6] = qHTS of pediatric cancer cell lines to identify multiple opportunities for drug repurposing: Primary screen for Saos-2 cells (AID 1347097); note: nearly all actives have a fitted effect of over 40% in size; note: potency is the fitted concentration of half-maximal effect
How it was run: as §2

[7] = qHTS of pediatric cancer cell lines to identify multiple opportunities for drug repurposing: Primary screen for NB1643 cells (AID 1347099); note: nearly all actives have a fitted effect of over 50% in size; note: potency is the fitted concentration of half-maximal effect
How it was run: as §2

[8] = qHTS of pediatric cancer cell lines to identify multiple opportunities for drug repurposing: Primary screen for LAN-5 cells (AID 1347100); note: potency is the fitted concentration of half-maximal effect
How it was run: (§3)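 Viability after 48 h compound treatment at 37C, 500-1,000 cells/well, read as ATP luminescence with CellTiter-Glo. Primary screens used 11-point (MIPE, 0.78 nM-46 µM) or 8-point (NPC, 0.59 nM-46 µM) final concentrations; follow-up screens used 11-point dilutions.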

[9] = qHTS of pediatric cancer cell lines to identify multiple opportunities for drug repurposing: Primary screen for BT-12 cells (AID 1347101); note: nearly all actives have a fitted effect of over 25% in size; note: potency is the fitted concentration of half-maximal effect
How it was run: (§4)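 Cells (500-1,000/well) rested 5 h, then received compounds for 48 h; metabolically active cells were measured by CellTiter-Glo luminescence. Final concentrations spanned up to 46 µM (MIPE, 11-point) or 0.59 nM-46 µM (NPC, 8-point) in primary screens, 11-point in follow-ups.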

[10] = qHTS of pediatric cancer cell lines to identify multiple opportunities for drug repurposing: Primary screen for Rh18 cells (AID 1347102); note: nearly all actives have a fitted effect of over 65% in size; note: potency is the fitted concentration of half-maximal effect
How it was run: as §3

[11] = qHTS of pediatric cancer cell lines to identify multiple opportunities for drug repurposing: Primary screen for OHS-50 cells (AID 1347103); note: nearly all actives have a fitted effect of over 40% in size; note: potency is the fitted concentration of half-maximal effect
How it was run: as §4

[12] = qHTS of pediatric cancer cell lines to identify multiple opportunities for drug repurposing: Primary screen for MG 63 (6-TG R) cells (AID 1347105); note: nearly all actives have a fitted effect of over 50% in size
How it was run: as §2

[13] = qHTS of pediatric cancer cell lines to identify multiple opportunities for drug repurposing: Primary screen for Rh30 cells (AID 1347107); note: series mostly up to about 46 µM; nearly all actives have a fitted effect of over 75% in size
How it was run: as §3

[14] = qHTS of pediatric cancer cell lines to identify multiple opportunities for drug repurposing: Primary screen for Rh41 cells (AID 1347108); note: nearly all actives have a fitted effect of over 70% in size; note: potency is the fitted concentration of half-maximal effect
How it was run: as §2

[15] = qHTS of pediatric cancer cell lines to identify multiple opportunities for drug repurposing: Primary screen for U-2 OS cells (AID 1347096); note: nearly all actives have a fitted effect of over 50% in size; note: potency is the fitted concentration of half-maximal effect
How it was run: as §3

[16] = qHTS of pediatric cancer cell lines to identify multiple opportunities for drug repurposing: Primary screen for RD cells (AID 1347104); note: nearly all actives have a fitted effect of over 55% in size; note: potency is the fitted concentration of half-maximal effect
How it was run: as §2

[17] = qHTS of pediatric cancer cell lines to identify multiple opportunities for drug repurposing: Primary screen for control Hh wild type fibroblast cells (AID 1347106);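 note: series mostly up to about 46 µM; a drop in luminescence marks cytotoxicity and a rise apparent proliferation; nearly all actives have a fitted effect of over 55% in size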
How it was run: as §3

[18] = qHTS of pediatric cancer cell lines to identify multiple opportunities for drug repurposing: Primary screen for A673 cells (AID 1347092); note: nearly all actives have a fitted effect of over 45% in size; note: potency is the fitted concentration of half-maximal effect
How it was run: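 Titration-based qHTS on A673 cells: MIPE compounds spanned 11 points (0.78 nM to 46 µM final), NPC compounds 8 points (0.59 nM to 46 µM final). Viability after 48 h was measured by ATP luminescence.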

[19] = qHTS of pediatric cancer cell lines to identify multiple opportunities for drug repurposing: Primary screen for DAOY cells (AID 1347090); note: nearly all actives have a fitted effect of over 55% in size; note: potency is the fitted concentration of half-maximal effect
How it was run: as §1

[20] = qHTS of pediatric cancer cell lines to identify multiple opportunities for drug repurposing: Primary screen for SK-N-SH cells (AID 1347098); note: nearly all actives have a fitted effect of over 65% in size; note: potency is the fitted concentration of half-maximal effect
How it was run: as §4

Structure (SMILES) | Potency [1] | Potency [2] | Potency [3] | Potency [4] | Potency [5] | Potency [6] | Potency [7] | Potency [8] | Potency [9] | Potency [10] | Potency [11] | Potency [12] | Potency [13] | Potency [14] | Potency [15] | Potency [16] | Potency [17] | Potency [18] | Potency [19] | Potency [20]
COC(=O)[C@@H](N)CCCN=C(N)N[N+](=O)[O-] | inactive | inactive | 6620 nM (active) | inactive | inactive | inactive | 9350 nM (active) | inactive | inactive | inactive | inactive | inactive | inactive | inactive |  |  |  |  |  | 
C[C@H]1CCCC=CC2C[C@H](O)C[C@@H]2[C@H](O)C=CC(=O)O1 (stereo partly specified) | 13.1 nM (active) | 1 nM (active) |  | 1 nM (active) | 1 nM (active) | 3720 nM (active) | 1 nM (active) | 1 nM (active) | 1 nM (active) | 1 nM (active) | 1 nM (active) |  | inactive |  | 1 nM (active) | 1 nM (active) |  |  |  | 
CC(C)(C)c1cc(C=C(C#N)C#N)cc(Br)c1O | inactive | 2640 nM (active) |  |  | 4690 nM (active) |  | 4690 nM (active) |  |  | inactive | 30600 nM (active) |  | inactive | inactive | inactive |  | inactive |  |  | 
Nc1ccc(N=Nc2ccccc2)cc1 |  |  |  |  |  | inactive |  | 38600 nM (active) |  |  |  |  |  | inactive |  |  | inactive | 24300 nM (active) |  | 
O=C(Nc1ccncc1)C(=O)c1cn(Cc2ccc(Cl)cc2)c2ccccc12 |  | 41.8 nM (active) | 66.2 nM (active) | 217 nM (active) | 26.4 nM (active) | 37.2 nM (active) |  |  | 137 nM (active) | inactive | 86.3 nM (active) |  | inactive | 74.3 nM (active) |  | 46.9 nM (active) | inactive | 74.3 nM (active) | 93.5 nM (active) | 
C=CCON=C(C[C@H]1O[C@@H]2O[C@]3(C)CC[C@@H]4[C@H](C)CC[C@@H]([C@H]1C)[C@@]24OO3)[C@H]1O[C@@H]2O[C@]3(C)CC[C@H]4[C@H](C)CC[C@@H]([C@@H]1C)[C@@]24OO3 |  | 372 nM (active) |  | 432 nM (active) | 372 nM (active) | inactive | 833 nM (active) | 469 nM (active) | 344 nM (active) |  | 306 nM (active) |  | inactive | 469 nM (active) | inactive |  |  |  |  | inactive
O=S(=O)(CC1CS1)c1ccc(Oc2ccccc2)cc1 (stereo unspecified) |  | 26400 nM (active) |  | 19300 nM (active) | 23500 nM (active) | 18700 nM (active) | 18700 nM (active) | 23500 nM (active) |  |  | 30600 nM (active) |  |  | 18700 nM (active) |  |  | inactive | 9350 nM (active) |  | 24100 nM (active)
COc1ccc(N(C(=O)Oc2c(C)cccc2C)c2ccnc(Nc3ccc(N4CCN(C)CC4)cc3)n2)c(OC)c1 | inactive | 8330 nM (active) |  | 15300 nM (active) | 8330 nM (active) |  |  | 1480 nM (active) |  | inactive | 9680 nM (active) |  | inactive | inactive |  |  |  | 935 nM (active) |  | 242 nM (active)
CC[C@H]1C=CC=CC[C@@H](C)[C@H](O)[C@@](C)(O)C(=O)[C@@H](C)[C@H](O)[C@@H](C)C(=O)[C@@H](C)[C@H](O)[C@@H](C)C=CC(=O)O[C@@H]2[C@@H](C)[C@H](CC1)O[C@]1(CC[C@H](C)[C@H](C[C@@H](C)O)O1)[C@H]2C |  | 264 nM (active) | 3.3 nM (active) | 2.2 nM (active) | 13.2 nM (active) |  |  | 18700 nM (active) | 6.1 nM (active) | 26400 nM (active) | 4.9 nM (active) |  | inactive |  |  | 23500 nM (active) | inactive |  | 3.7 nM (active) | 
O=C1CCC[C@@H]2[C@H]3CCCN4CCC[C@@H](CN12)[C@@H]34 |  | inactive | inactive | inactive | inactive | inactive | inactive | inactive | inactive | inactive | inactive | inactive | inactive | inactive | inactive | inactive | inactive | inactive | inactive | inactive
CCOC(=O)c1c(C(C#N)=CN)c2ccc(Cl)c(Cl)c2n1C | inactive |  | 18700 nM (active) | inactive |  |  |  | inactive | inactive | inactive | inactive |  |  |  | inactive | inactive | inactive | inactive |  | 
CC(=Cc1csc(C)n1)[C@@H]1C[C@H]2O[C@@H]2CCC[C@H](C)[C@@H](O)[C@@H](C)C(=O)C(C)(C)[C@@H](O)CC(=O)O1 | 1.2 nM (active) | 1 nM (active) |  |  | 1 nM (active) | 1 nM (active) |  | 1 nM (active) |  | inactive | 1 nM (active) |  | inactive |  |  |  |  |  |  | 
CC(C)[C@]12O[C@@H]1[C@@H]1O[C@]13[C@]1(O[C@H]1C[C@@H]1C4=C(CC[C@@]13C)C(=O)OC4)[C@H]2O |  | 1 nM (active) | 1 nM (active) | 1 nM (active) | 1 nM (active) | 1660 nM (active) | inactive | inactive | 1 nM (active) |  | 1 nM (active) |  | inactive | 52600 nM (active) | 1 nM (active) | 1 nM (active) | inactive | 1 nM (active) |  | 
CCCCCCCCc1ccc(O)cc1 |  |  |  |  |  | 39000 nM (active) | inactive |  |  | inactive | 25400 nM (active) | inactive | inactive | inactive | inactive | inactive | inactive |  | inactive | 
